From PubChem BioAssay (EPA / NIEHS)
Activity calls are given as the source filed them. Rule for the calls: active = hit-call score of the fitted dose curve at least 0.9, where 1 is the maximum; inactive = score below 0.9.

Each compound was assayed on ABC Transporter (ABCB1), ABCB1 (gene 5243) (assay: LTEA_HepaRG_ABCB1: Life Technologies and Expression Analysis (LTEA) Assay for ABC Transporter (ABCB1) using HepaRG (AID 2283460)). Conditions: mRNA level, 48 h; actives raise or lower the signal.
Protocol: LTEA_HepaRG is a cell based, multiplexed-readout assay that uses HepaRG, a human liver cell line, with measurements taken at 48 hours after chemical dosing on a 96-well plate.LTEA_HepaRG_ABCB1 is one of 102 assay component(s) measured in the LTEA HepaRG cell culture assay. It is a marker of Steatosis/NR mediated transport.Data from the assay component LTEA_HepaRG_ABCB1 was analyzed into 1 endpoint. This assay endpoint, LTEA_HepaRG_ABCB1, was analyzed with bidirectional fitting relative to DMSO as the negative control and baseline of activity. Using a type of inducible reporter, measures of mRNA induction for gain or loss-of-signal activity can be used to understand regulation of transcription factor activity. To generalize the intended target to other relatable targets, this assay endpoint is annotated to the transporter intended target family, where the subfamily is ABC transporter.
A total of 1060 chemcials from the ToxCast library were tested in eight-point concentration-response experiments. Cell culture and cytotoxicity assays were conducted at Thermo Fisher Scientific's Custom Services facility (Madison, WI). A single lot of human HepaRG cells (Thermo Fisher Scientific, Frederick, MD) was used for the cell culture experiments. 96-well format collagen type I coated plates of human HepaRG cells were prepared using established methods. Briefly, cryopreserved HepaRG cells were thawed, plated at a density of approximately 100,000 cells/well in HepaRG Thaw, Plate, and General Purpose media (HPRG770, Thermo Fisher Scientific), and incubated for 48 hours. 0.5% DMSO was selected as vehicle control to balance the requisite need of DMSO in HepaRG cultures to maintain differentiation (for example, baseline metabolism, proportions of hepatocytes vs. cholangiocytes), while enabling further hepatic receptor pathway activation (for example, PXR and CAR) in response to chemical exposure. 48 hours after plating, the culture medium was replaced with HepaRG Serum-Free Incudtion Media. Cells were exposed to each test chemical in duplicate and maintained in CO2 incubators for another 48 hours. Chemical plates were thawed to room temperature and 200x concentrations of treatment groups were prepared. 8-point conentration-reponse curves were made with the highest exposure at 100 uM, followed by half-log dilutions, all in 0.5% DMSO. Each test plate contained variouse controls, induction positive controls (1mM phenobarbital), cytotoxicity positive controls ([…] aflatoxin B1), vehicle controls (0.5% DMSO), and total lysis controls (0.5% DMSO). Cell morphology images were taken using an Essen IncuCyte FLR automated microscope, with six 96-well plates imaged in about 24 minutes. Images were captured and exported and JPEG files. Spent culture media was transfered to black-well plates for the LDH assay, and remaining media was sorted at -80 C for later use. Cells were treated with RLT buffer and frozen until shipped for gene expression analysis. Total RNA was isolated from the cell suspension in 75 uL of Buffer RLT (Qiagen, Germantown, MD 20874) by Quintiles/Expression Analysis (Durham, NC) using a custom isolation procedure. Total RNA from each plate well was transferred to a preamplification plate. Fluidigm's 96.96 Dynamic ArrayTM (Fluidigm, Amsterdam, the Netherlands) technology was used for gene expression analyses by quantitative reverse transcription polymerase chain reaction (qRT-PCR, performed by Quintiles/Expression Analysis, Durham, NC)89. Standard TaqManTM Assays (Applied Biosystems/ThermoFisher Scientific, Foster City, CA) were used to assess the expression of 93 genes selected based on their selectivity and sensitivity to important hepatic receptors known to be modulated by environmental chemicals; importance in human hepatocyte functionality; and hepatotoxicity. […]
`C=CCc1ccc(O)c(OC)c1` was tested, and the outcome was “inactive”.
`CCOC(=O)CCC(=O)OCC` was tested, and the outcome was “inactive”.
In the case of `Cc1ccc2ncccc2c1`, the outcome was “inactive”.
`NS(=O)(=O)c1cc2c(cc1Cl)NCNS2(=O)=O` was tested, and the outcome was “inactive”.
With `CN[C@H]1CC[C@@H](c2ccc(Cl)c(Cl)c2)c2ccc(S(N)(=O)=O)cc21` the AC50 was 89.3 µM (active).
For `CCCCC(CC)COC(=O)CC(C(=O)OCC(CC)CCCC)S(=O)(=O)O` (stereo not given), the AC50 was 89.9 µM (active).
For `CCCCOC(=O)CCCCCCCCC(=O)OCCCC`, the outcome was “inactive”.
`CC(=O)C(C)=CC1C(C)=CCCC1(C)C` (stereo not given) was tested, and the outcome was “inactive”.
`CN1CCN(Cc2cc(-c3ccc4[nH]c(=O)oc4c3)co2)[C@@H](c2ccc(F)cc2)C1` was tested, and the outcome was “inactive”.
`O=C(O)Cc1ccccc1Nc1c(Cl)cccc1Cl` was tested, and the AC50 was 6.67 µM (active).
With `O=[N+]([O-])C(CO)(CO)CO` the outcome was “inactive”.
`Cc1ccc(C)c(C)c1` was tested, and the outcome was “inactive”.
In the case of `Clc1cc(Cl)c(Cl)cc1Cl`, the outcome was “inactive”.
In the case of `FC(F)(F)C(F)(F)C(F)(F)C(F)(F)C(F)(F)C(F)(F)CCI`, the outcome was “inactive”.
`CC(CO)OC(C)CO` (stereo not given) (tested in a mixture with another compound) was tested, and the outcome was “inactive”.
In the case of `CC1(C)CC(N=C=O)CC(C)(CN=C=O)C1` (stereo not given), the outcome was “inactive”.
With `Cc1cccc(Nc2cc(Cl)nc(SCC(=O)O)n2)c1C` the AC50 was 50 µM (active).
With `CCCCCCCCCCO` the outcome was “inactive”.
For `COCCOCCOC`, the AC50 was 2.83 µM (active).
In the case of `O=C(OCCCCCOC(=O)c1ccccc1)c1ccccc1`, the AC50 was 0.27 µM (active).
In the case of `CNCc1cc(F)ccc1Oc1ccc(Cl)c(Cl)c1`, the outcome was “inactive”.
`CCCCN(CCCC)CCCC` was tested, and the outcome was “inactive”.
With `CCNc1cccc(C)c1` the outcome was “inactive”.
In the case of `Cc1cc(=O)[nH]c(=S)[nH]1`, the outcome was “inactive”.
`NC(=O)Cn1c(=O)cc(CCN2CCN(c3nccc4sccc34)CC2)c2ccc(F)cc21` was tested, and the AC50 was 36.6 µM (active).
`COc1ccc(S(=O)(=O)N2C(=O)[C@@](c3ccccc3OC)(N3C[C@H](O)C[C@H]3C(=O)N(C)C)c3cc(Cl)ccc32)c(OC)c1` was tested, and the outcome was “inactive”.
With `CCCCCC(=O)O` the outcome was “inactive”.
With `CCCCc1ccc2c(n1)[C@@H](c1ccc(OC)cc1C[C@H](C)C(=O)O)[C@H](C(=O)O)[C@H]2c1ccc2c(c1)OCO2` the outcome was “inactive”.
With `CCCCCCOCCO` the outcome was “inactive”.
In the case of `CN1CCCC1=O`, the outcome was “inactive”.
`CCCCCCC(=O)OCC` was tested, and the outcome was “inactive”.
For `Cc1ccc(Cl)cc1`, the outcome was “inactive”.
With `Nc1ccccc1N` the AC50 was 68.9 µM (active).
With `CC(=O)Oc1ccccc1C(=O)O` the outcome was “inactive”.
`Cc1ccccc1Cl` was tested, and the outcome was “inactive”.
In the case of `CC1(C)NC(=O)NC1=O`, the outcome was “inactive”.
In the case of `Cc1c(C(=O)O)c(O)cc2c1C(=O)c1c(O)c([C@@H]3O[C@H](CO)[C@@H](O)[C@H](O)[C@H]3O)c(O)c(O)c1C2=O`, the outcome was “inactive”.
In the case of `CCOC(=O)C(C)(C)Oc1ccc(Cl)cc1`, the outcome was “inactive”.
With `CCCCCCCCCCCCCO` the outcome was “inactive”.
`COc1ccc2c(c1)c(CC(=O)O)c(C)n2C(=O)c1ccc(Cl)cc1` was tested, and the outcome was “inactive”.
